These results are taken from ChEMBL document CHEMBL4513146, “CO-ADD screening of Karazin Kharkiv National University (Ukraine) compounds”.

Results with a measured potency or affinity are listed apart.

In one experiment the test system is Klebsiella pneumoniae. As to conditions: Concentration 32 ug.mL-1;; ASSAY_TEST Inhibition of Bacterial Growth; detection method Absorption (OD600); MEDIA CAMHB; plate type 384well; NBS; CORNING #3640; time 18 hr.
The next experiment relates to Candida albicans. The conditions noted are these: Concentration 32 ug.mL-1; ASSAY_TEST Inhibition of Fungal Growth; detection method Absorption (OD530).
The test system of a further experiment is Cryptococcus neoformans. As to conditions: Concentration 32 ug.mL-1; ASSAY_TEST Inhibition of Fungal Growth; detection method Resazurin; Absorption (OD600-OD570); plate type 384well; NBS; CORNING #3640.

In the case of `Cc1cccc(NC(=O)c2ccc3nnc(SCC(=O)Nc4ccc(Br)cc4)n3c2)c1`, the Inhibition with Klebsiella pneumoniae is 7.72%; in the experiment with Candida albicans, 7.81%; in the experiment with Cryptococcus neoformans, -6.93%.

Regarding `CC(C)CCn1c(=O)c2ccc(C(=O)NC3CCCCC3)cc2n2c(=O)n(CC#N)nc12`, the figures for the Inhibition in the experiment with Klebsiella pneumoniae, with Candida albicans and with Cryptococcus neoformans were 4.36%, 4.75% and -17.66%, respectively.

`CCC(C)NC(=O)Cn1nc2n(Cc3cccs3)c(=O)c3sccc3n2c1=O` (centres undefined): the Inhibition in the experiment with Klebsiella pneumoniae is on record as 6.55%; in the experiment with Candida albicans it was 0.06%; with Cryptococcus neoformans it was -19.39%.

As for `Cc1cccc(C)c1NC(=O)Cn1nc2c(N3CCSCC3)nc3ccccc3n2c1=O`, the Inhibition in the experiment with Klebsiella pneumoniae is 7.3%; in the experiment with Candida albicans it was 2.93%; in the experiment on Cryptococcus neoformans it was -23.14%.

In the case of `CCc1cccc(NC(=O)CSc2nnc3c(=O)n(-c4ccccc4)ccn23)c1`, the values for the Inhibition in the experiment with Klebsiella pneumoniae, in the experiment on Candida albicans and in the experiment with Cryptococcus neoformans were 3.17%, 8.67% and -15.51%, respectively.

Take `COc1ccc(N(Cc2cccc(F)c2)S(=O)(=O)c2ccc3nncn3c2)cc1`: the Inhibition in the experiment on Klebsiella pneumoniae is given as 25.01%; in the experiment on Candida albicans, 3.57%; in the experiment on Cryptococcus neoformans, -1.54%.

Regarding `COC(=O)c1ccc(NC(=O)CSc2nnc3c4cc(-c5ccc(OC)cc5)nn4ccn23)cc1`, the values for the Inhibition with Klebsiella pneumoniae, in the experiment with Candida albicans and in the experiment on Cryptococcus neoformans were 13.79%, 0.37% and -25.69%, respectively.

Take `Cc1nnc2c(=S)[nH]c3ccccc3n12`: the figures for the Inhibition in the experiment with Klebsiella pneumoniae, in the experiment on Candida albicans and in the experiment with Cryptococcus neoformans were 21.93%, -0.01% and -43.69%, respectively.

Consider `COc1ccc(NC(=O)Cn2nc3ccc(-c4ccc(Cl)cc4)nn3c2=O)cc1OC`, for which the figures for the Inhibition with Klebsiella pneumoniae, in the experiment on Candida albicans and with Cryptococcus neoformans were 8.45%, -2.47% and -11.98%, respectively.

Regarding `COc1ccc(N(Cc2cccc(C)c2)S(=O)(=O)c2ccc3nncn3c2)cc1`, the results for the Inhibition in the experiment on Klebsiella pneumoniae, in the experiment with Candida albicans and with Cryptococcus neoformans were -1.75%, 4.35% and -8.71%, respectively.

With `CCOc1ccc(NC(=O)Cn2nc3c(Sc4ccccc4)nccn3c2=O)cc1`, the Inhibition is 8.21% in the experiment on Klebsiella pneumoniae, 7.49% in the experiment on Candida albicans and -21.93% in the experiment on Cryptococcus neoformans.

Regarding `Cc1nnc2c(=O)n(CC(=O)Nc3ccc(C(C)C)cc3)c3ccccc3n12`, the Inhibition in the experiment on Klebsiella pneumoniae is reported as 15.67%; in the experiment on Candida albicans it was 5.98%; with Cryptococcus neoformans, -14.04%.

Turning to `COc1cc(NC(=O)Cn2nc3c4c5c(sc4ncn3c2=O)CCCC5)cc(OC)c1`, the Inhibition is 4.67% with Klebsiella pneumoniae, 7.26% in the experiment with Candida albicans and -16.68% in the experiment with Cryptococcus neoformans.

With `O=C(CSc1nnc2c3cc(-c4ccccc4)nn3ccn12)NCc1ccccc1Cl`, the values for the Inhibition in the experiment on Klebsiella pneumoniae, in the experiment on Candida albicans and in the experiment with Cryptococcus neoformans were 7.7%, 0.55% and -17.16%, respectively.

Consider `COC(=O)c1ccc(NC(=O)Cn2nc3ccc(Sc4ccc(C)cc4)nn3c2=O)cc1`, for which the Inhibition in the experiment with Klebsiella pneumoniae is 13.07%; with Candida albicans, 2.46%; in the experiment on Cryptococcus neoformans it was -10.13%.

`O=c1c2nnc(-c3cccc([N+](=O)[O-])c3)n2ccn1-c1ccc(F)cc1`: the Inhibition is listed as 11.79% in the experiment on Klebsiella pneumoniae, 5.6% in the experiment on Candida albicans and -10.38% with Cryptococcus neoformans.

For the compound `O=C(Cn1nc2c(N3CCOCC3)nccn2c1=O)N1CCN(c2ccccc2F)CC1`, the Inhibition in the experiment with Klebsiella pneumoniae was 8.66%; in the experiment on Candida albicans it was 0.78%; in the experiment on Cryptococcus neoformans, -5.23%.

For `Cc1cc(C)c(NC(=O)Cn2c(=O)c3nnc(C(C)C)n3c3ccccc32)c(C)c1`, the Inhibition with Klebsiella pneumoniae was 11.01%; in the experiment on Candida albicans it was 4.09%; in the experiment with Cryptococcus neoformans, -5.77%.

Consider `CCCc1nnc2c(=O)n(CC(=O)N3CCCc4ccccc43)c3ccccc3n12`, for which the Inhibition with Klebsiella pneumoniae was 7.45%; in the experiment on Candida albicans it was 0.04%; with Cryptococcus neoformans it was -21.26%.

Take `CC(C)c1nnc2c(SCC(=O)Nc3cccc(Cl)c3)nc3ccccc3n12`: the Inhibition in the experiment with Klebsiella pneumoniae is reported as 10.95%; in the experiment on Candida albicans, 2.12%; in the experiment on Cryptococcus neoformans, -14.08%.

Turning to `CSc1cccc(NC(=O)Cn2c(=O)c3nnc(C(C)C)n3c3ccccc32)c1`, the Inhibition with Klebsiella pneumoniae is 10.43%; with Candida albicans, 3.45%; in the experiment on Cryptococcus neoformans, -18.2%.

As to `COc1cccc(CN(c2cc(F)cc(F)c2)S(=O)(=O)c2ccc3nnc(C)n3c2)c1`, the figures for the Inhibition in the experiment on Klebsiella pneumoniae, in the experiment with Candida albicans and in the experiment with Cryptococcus neoformans were 6.42%, 1.34% and -5.08%, respectively.

Turning to `CCOC(=O)c1ccccc1NC(=O)Cn1nc2c(Oc3ccc(C)cc3)nccn2c1=O`, the Inhibition is -8.56% with Klebsiella pneumoniae, 4.6% with Candida albicans and -10.52% with Cryptococcus neoformans.

For the compound `Cc1nnc2c(S(=O)(=O)N(Cc3ccccc3Cl)c3ccc(F)c(F)c3)cccn12`, the Inhibition was 13.53% with Klebsiella pneumoniae, 0.59% in the experiment with Candida albicans and -7.47% with Cryptococcus neoformans.

Regarding `O=c1n(Cc2cccc(C(F)(F)F)c2)nc2c(S(=O)(=O)N3CCCC3)cccn12`, the Inhibition in the experiment with Klebsiella pneumoniae is 13.65%; in the experiment with Candida albicans, 1.01%; with Cryptococcus neoformans, -8.52%.

With `Cc1cc(C)c(NC(=O)Cn2nc3c(SC4CCCCC4)nccn3c2=O)c(C)c1`, the Inhibition is 10.47% in the experiment on Klebsiella pneumoniae, 13.47% with Candida albicans and -24.78% in the experiment on Cryptococcus neoformans.

`COc1cccc(-n2ccn3c(SCC(=O)NC(C)C)nnc3c2=O)c1`: the Inhibition is listed as 10.83% with Klebsiella pneumoniae, 1.96% in the experiment on Candida albicans and -12.8% in the experiment on Cryptococcus neoformans.

With `O=S(=O)(c1ccc2nncn2c1)N(Cc1cccc(F)c1)c1cc(F)cc(F)c1`, the Inhibition in the experiment with Klebsiella pneumoniae was 12.28%; with Candida albicans it was 4.13%; with Cryptococcus neoformans, -6.89%.
